Data from PubChem BioAssay (EPA / NIEHS).
Where “and” joins values, the source holds several entries; their conditions need not be identical. Equal values may be shown once. Calls of active or inactive are those of the source. The calls were made as follows: active = hit-call score of the fitted dose curve at least 0.9, where 1 is the maximum; inactive = score below 0.9.

Key:
[1] = read-out: Monocyte Chemoattractant Protein-1 (MCP1), CCL2 (gene 6347); test: BSK_BF4T_MCP1: BioMAP Diversity Plus: BF4T Assay for Monocyte Chemoattractant Protein-1 (MCP1) Biomarker Activity (AID 2284259); details: primary human bronchial epithelial cells with fibroblasts
In short: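 Co-culture of bronchial epithelial cells and dermal fibroblasts dosed with chemical; MCP-1 measured by ELISA 24 h later. Activity fitted in positive direction versus DMSO; cytotoxicity checked by SRB staining in parallel cultures.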

[2] = read-out: Intercellular Adhesion Molecule 1 (ICAM1), ICAM1 (gene 3383); test: BSK_BF4T_ICAM1: BioMAP Diversity Plus: BF4T Assay for Intercellular Adhesion Molecule 1 (ICAM1) Biomarker Activity (AID 2284260); details: primary human bronchial epithelial cells with fibroblasts
In short: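 Co-culture of human bronchial epithelial cells and dermal fibroblasts exposed 24 h to chemical; cell-surface ICAM-1 quantified by ELISA. Parallel SRB total-protein staining assessed cytotoxicity; activity fitted relative to DMSO.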

[3] = read-out: Interleukin-8 (IL8), CXCL8 (gene 3576); test: BSK_MyoF_IL8: BioMAP Diversity Plus: MyoF Assay for Interleukin-8 (IL8) Biomarker Activity (AID 2284261); details: primary human lung fibroblasts
In short: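 IL-8 levels were measured by ELISA in human lung fibroblasts harvested 24 h after compound addition. Responses were analysed as gain of signal over the DMSO baseline.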

CD90, THY1 (gene 7070) = test: BSK_BF4T_CD90: BioMAP Diversity Plus: BF4T Assay for CD90 Biomarker Activity (AID 2284262); details: primary human bronchial epithelial cells with fibroblasts
In short: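 Co-culture of human bronchial epithelial cells and dermal fibroblasts, 24 h compound exposure. Cell-surface CD90 measured by ELISA relative to DMSO; parallel SRB total-protein staining for cytotoxicity.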

[4] = read-out: Interleukin-8 (IL8), CXCL8 (gene 3576); test: BSK_BF4T_IL8: BioMAP Diversity Plus: BF4T Assay for Interleukin-8 (IL8) Biomarker Activity (AID 2284263); details: primary human bronchial epithelial cells with fibroblasts
In short: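 Human bronchial epithelial cells with dermal fibroblasts co-culture; IL-8 measured by ELISA 24 hours after dosing, fitted vs DMSO. Cytotoxicity tracked in parallel cultures by SRB total-protein staining.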

[5] = BSK_MyoF_SRB: Viability Assessment in the BioMAP Diversity Plus: MyoF Assay (AID 2284267); details: primary human lung fibroblasts;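 also: total protein by SRB absorbance in parallel cultures as cytotoxicity measure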
In short: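 Read-out is SRB absorbance at 560 nm, reflecting total protein in parallel lung fibroblast cultures harvested 24 h after compound addition. Cells were TCA-fixed (10%) and stained with 0.1% SRB; activity is referenced to DMSO.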

[6] = read-out: Matrix Metallopeptidase 1 (MMP1), MMP1 (gene 4312); test: BSK_MyoF_MMP1: BioMAP Diversity Plus: MyoF Assay for Matrix Metallopeptidase 1 (MMP1) Biomarker Activity (AID 2284268); details: primary human lung fibroblasts
In short: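 Lung fibroblast cultures were dosed with test chemicals and, after 24 h, MMP1 levels were measured by ELISA; responses were referenced to DMSO and analysed for increases.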

[7] = read-out: TIMP metallopeptidase inhibitor 1 (TIMP1), TIMP1 (gene 7076); test: BSK_MyoF_TIMP1: BioMAP Diversity Plus: MyoF Assay for TIMP metallopeptidase inhibitor 1 (TIMP1) Biomarker Activity (AID 2284269); details: primary human lung fibroblasts
In short: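 ELISA read-out of TIMP-1 from primary human lung fibroblast cultures 24 h after compound dosing; gain of signal relative to DMSO vehicle baseline defines activity.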

[8] = read-out: Matrix Metallopeptidase 1 (MMP1), MMP1 (gene 4312); test: BSK_BF4T_MMP1: BioMAP Diversity Plus: BF4T Assay for Matrix Metallopeptidase 1 (MMP1) Biomarker Activity (AID 2284270); details: primary human bronchial epithelial cells with fibroblasts
In short: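 Co-culture of human bronchial epithelial cells and dermal fibroblasts; MMP-1 levels measured by ELISA 24 hours after chemical dosing, relative to DMSO. Cytotoxicity checked in parallel cultures by SRB total-protein staining.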

[9] = read-out: Matrix Metallopeptidase 3 (MMP3), MMP3 (gene 4314); test: BSK_BF4T_MMP3: BioMAP Diversity Plus: BF4T Assay for Matrix Metallopeptidase 3 (MMP3) Biomarker Activity (AID 2284271); details: primary human bronchial epithelial cells with fibroblasts
In short: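 Co-culture of human bronchial epithelial cells and dermal fibroblasts dosed 24 h; MMP-3 measured by ELISA, positive-direction fit versus DMSO. Cytotoxicity tracked by SRB total-protein staining (560 nm) in parallel cultures.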

[10] = read-out: Tissue plasminogen activator (tPA), PLAT (gene 5327); test: BSK_BF4T_tPA: BioMAP Diversity Plus: BF4T Assay for Tissue plasminogen activator (tPA) Biomarker Activity (AID 2284272); details: primary human bronchial epithelial cells with fibroblasts
In short: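 tPA level quantified by ELISA at 24 h post-treatment in bronchial epithelial/dermal fibroblast co-cultures, gain of signal scored against DMSO baseline. Parallel cultures stained with 0.1% SRB (560 nm) to flag overt cytotoxicity.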

[11] = read-out: Plasminogen Activator Inhibitor-1 (PAI1), SERPINE1 (gene 5054); test: BSK_BF4T_PAI1: BioMAP Diversity Plus: BF4T Assay for Plasminogen Activator Inhibitor-1 (PAI1) Biomarker Activity (AID 2284273); details: primary human bronchial epithelial cells with fibroblasts
In short: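 Co-culture of human bronchial epithelial cells and dermal fibroblasts exposed to compound for 24 h. PAI-1 measured by ELISA; activity fitted in positive direction versus DMSO. Parallel SRB staining assessed overt cytotoxicity.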

[12] = BSK_BF4T_SRB: Viability Assessment in the BioMAP Diversity Plus: BF4T Assay (AID 2284274); details: primary human bronchial epithelial cells with fibroblasts
In short: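 Co-culture of human bronchial epithelial cells and dermal fibroblasts (BioMAP BF4T) exposed 24 h. Total protein by sulforhodamine B staining (0.1% SRB after 10% TCA fixation, 560 nm) in parallel cultures; fitted vs DMSO.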

[13] = read-out: urokinase Plasminogen Activator (uPA), PLAU (gene 5328); test: BSK_BF4T_uPA: BioMAP Diversity Plus: BF4T Assay for urokinase Plasminogen Activator (uPA) Biomarker Activity (AID 2284275); details: primary human bronchial epithelial cells with fibroblasts
In short: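 Co-culture of human bronchial epithelial cells and dermal fibroblasts; uPA quantified by ELISA 24 hours after dosing, fitted relative to DMSO. Parallel SRB total-protein staining assessed overt cytotoxicity.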

[14] = read-out: Matrix Metallopeptidase 9 (MMP9), MMP9 (gene 4318); test: BSK_BF4T_MMP9: BioMAP Diversity Plus: BF4T Assay for Matrix Metallopeptidase 9 (MMP9) Biomarker Activity (AID 2284276); details: primary human bronchial epithelial cells with fibroblasts
In short: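 Co-culture of human bronchial epithelial cells and dermal fibroblasts dosed for 24 h; MMP-9 quantified by ELISA and fitted upward versus DMSO. Cytotoxicity monitored in parallel cultures by SRB total-protein staining at the biomarker time point.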

[15] = read-out: Interleukin-8 (IL8), CXCL8 (gene 3576); test: BSK_IMphg_IL8: BioMAP Diversity Plus: IMphg Assay for Interleukin-8 (IL8) Biomarker Activity (AID 2284277); details: primary human endothelial cells with macrophages
In short: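 Co-culture of human venular endothelial cells and macrophages exposed to chemicals for 24 h; IL-8 quantified by ELISA and compared against the DMSO baseline, with SRB total-protein staining in parallel cultures for cytotoxicity.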

[16] = read-out: Intercellular Adhesion Molecule 1 (ICAM1), ICAM1 (gene 3383); test: BSK_BE3C_ICAM1: BioMAP Diversity Plus: BE3C Assay for Intercellular Adhesion Molecule 1 (ICAM1) Biomarker Activity (AID 2284278); details: primary human bronchial epithelial cells
In short: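 Human primary bronchial epithelial cultures; compound added; 24 h incubation; cell-surface ICAM-1 measured by ELISA; signal increase fitted relative to DMSO negative control.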

Decorin, DCN (gene 1634) = test: BSK_MyoF_Decorin: BioMAP Diversity Plus: MyoF Assay for Decorin Biomarker Activity (AID 2284265); details: primary human lung fibroblasts
In short: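 Compound is added to lung fibroblast cultures; cells incubate 24 h; decorin is then measured by ELISA; the response is analysed upward against DMSO controls.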

Measured: AC50

NC(=O)C(F)(F)C(F)(F)C(F)(F)C(F)F
not listed: Decorin, DCN (gene 1634)
inactive: all other assays above

O=C1c2c(O)ccc(Nc3ccc(CCO)cc3)c2C(=O)c2c([N+](=O)[O-])ccc(O)c21
active: [3] 1.65 µM | Decorin, DCN (gene 1634) 9.73 µM | [5] 11 µM | [6] 11 µM
inactive: [7]

O=C(c1ccccc1)c1ccc(O)cc1O
inactive: [3] | Decorin, DCN (gene 1634) | [5] | [6] | [7]

NC(=O)C(F)(F)C(F)(F)C(F)(F)F
not listed: Decorin, DCN (gene 1634)
inactive: all other assays above

NC(=O)C(F)(F)C(F)(F)C(F)(F)C(F)(F)C(F)(F)C(F)(F)C(F)(F)F
not listed: Decorin, DCN (gene 1634)
inactive: all other assays above

CC1=CC2C3C=CC(C3)C2C1C (stereo unspecified)
inactive: [3] | [5] | [6] | [7]

C[C@]12CC[C@H]3C(=CCc4cc(O)ccc43)[C@@H]1CCC2=O
inactive: [3] | [5] | [6] | [7]

C=CC(=O)OCCC(F)(F)C(F)(F)C(F)(F)C(F)(F)F
not listed: Decorin, DCN (gene 1634)
inactive: all other assays above

NCC(F)(F)C(F)(F)C(F)(F)C(F)(F)C(F)(F)C(F)(F)C(F)(F)C(F)(F)F
not listed: Decorin, DCN (gene 1634)
inactive: all other assays above

Cc1cc(O)c(C(C)(C)C)cc1C(C)(C)C
active: [3] 32.8 µM | [5] 5.29 µM | [6] 9.48 µM | [7] 7.71 µM

COC(F)(C(F)F)C(F)(F)F (stereo unspecified)
not listed: Decorin, DCN (gene 1634)
inactive: all other assays above

O=C(O)CCC(F)(F)C(F)(F)C(F)(F)F
not listed: Decorin, DCN (gene 1634)
inactive: all other assays above

FC(F)(F)C(F)(F)C(F)(F)C(F)(F)C(F)(F)C(F)(F)C(F)(F)CCI
not listed: Decorin, DCN (gene 1634)
inactive: all other assays above

Cc1ccc(S(=O)(=O)C(I)I)cc1
inactive: [3]
active: [5] 8.6 µM | [6] 11.2 µM | [7] 5.97 µM

CC(C)(C)c1cc(CCC(=O)NCCCCCCNC(=O)CCc2cc(C(C)(C)C)c(O)c(C(C)(C)C)c2)cc(C(C)(C)C)c1O
inactive: [3] | [5] | [6] | [7]

CCN=C1C=CC(=C(c2ccc(N(CC)CC)cc2)c2ccc(N(CC)CC)cc2)c2ccccc21
active: [16] 3.19 µM and 2.57 µM

O=C1C=CC(=O)N1c1ccc(Cc2ccc(N3C(=O)C=CC3=O)cc2)cc1
active: [5] 3.58 µM | [6] 11.7 µM | [7] 5.94 µM
inactive: [3] | Decorin, DCN (gene 1634)

NC(=O)C(F)(F)C(F)(F)C(F)(F)C(F)(F)C(N)=O
not listed: Decorin, DCN (gene 1634)
inactive: all other assays above

CCOC(C=C(C)CCC=C(C)C)OCC
inactive: [3]
active: Decorin, DCN (gene 1634) 0.016 µM | [5] 30.4 µM | [6] 31.3 µM | [7] 3.97 µM

CCN(CC)c1ccc(C=O)c(O)c1
inactive: [3] | [5] | [6] | [7]

CC(C)CCCC(C)CCO (stereo unspecified)
active: [5] 34.5 µM | [6] 33.7 µM
inactive: [3] | [7]

O=C=Nc1cccc2c(N=C=O)cccc12
inactive: [3] | Decorin, DCN (gene 1634) | [5] | [6] | [7]

FC(F)(F)C(F)(F)C(F)(F)CC1CO1 (stereo unspecified)
not listed: Decorin, DCN (gene 1634)
inactive: all other assays above

CCN(CC)c1ccc(N=Nc2ccccc2)cc1
inactive: [7]
active: [3] 5.41 µM | [5] 20 µM | [6] 5.14 µM

Nc1cc([N+](=O)[O-])cc(Cl)c1O
inactive: [3] | Decorin, DCN (gene 1634) | [5] | [6] | [7]

Cc1ccc(O)c(-n2nc3ccccc3n2)c1
inactive: [3] | [5] | [6] | [7]

O=C=NCc1cccc(CN=C=O)c1
inactive: [3] | [5] | [6] | [7]

CCN(CC)c1ccc(C=O)cc1
inactive: [3] | Decorin, DCN (gene 1634) | [5] | [6] | [7]

CO[Si](C)(CCC(F)(F)C(F)(F)C(F)(F)C(F)(F)C(F)(F)C(F)(F)F)OC
not listed: Decorin, DCN (gene 1634)
inactive: all other assays above

Cc1cc(C)c(O)c(C(C)(C)C)c1
inactive: [3] | [6]
active: Decorin, DCN (gene 1634) 35.4 µM | [5] 35.9 µM | [7] 31.6 µM

Cc1cnccn1
inactive: [3] | [5] | [6] | [7]

Brc1nc2ccccc2s1
inactive: [3] | Decorin, DCN (gene 1634) | [5] | [6] | [7]

CCN(CC)c1ccc2c(c1)Oc1cc(N(CC)CC)ccc1C21OC(=O)c2ccccc21
inactive: [3] | [5] | [6] | [7]
